Results on 105 compounds are retold here after PubChem BioAssay AID1044 (The Scripps Research Institute Molecular Screening Center, 2008).

Out of some 16,000 compounds screened, about 240 (1.5%) were called active. No stated cut-off is given here; in the data, active means activation above about 80%; inactive means the rest. The sample as a whole holds a higher share of actives than the screen did.

The target of the assay is Sphingosine 1-phosphate receptor 1 (Homo sapiens) (UniProt P21453). The experiment in a line: S1P1 (human) receptor agonism (AID 1044). The conditions noted are these: S1P1 agonist cell-based reporter assay; at 4.5 µM; active compounds read high.
Sequence of Sphingosine 1-phosphate receptor 1 (Homo sapiens) (P21453 whole entry, looked up): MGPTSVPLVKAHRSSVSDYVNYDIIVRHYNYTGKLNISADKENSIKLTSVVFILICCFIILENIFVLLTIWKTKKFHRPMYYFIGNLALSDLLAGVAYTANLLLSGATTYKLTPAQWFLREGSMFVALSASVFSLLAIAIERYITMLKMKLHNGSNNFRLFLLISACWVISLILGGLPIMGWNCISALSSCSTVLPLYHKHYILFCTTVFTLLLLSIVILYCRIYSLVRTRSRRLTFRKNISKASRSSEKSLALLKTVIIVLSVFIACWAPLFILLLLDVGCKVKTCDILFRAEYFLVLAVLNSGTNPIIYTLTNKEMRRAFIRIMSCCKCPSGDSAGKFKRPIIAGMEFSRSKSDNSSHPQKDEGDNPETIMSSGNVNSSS
As for `Cc1noc(C)c1C(=O)N1CCOCC1`, the activation is -1.85% (inactive).

On to `Cc1oc(-c2ccc(Cl)cc2)cc1C(=O)N1CCN(Cc2ccccc2)CC1`, for which the activation was -6.1% (inactive).

As to `CCOC(=O)c1sc(SCCS(=O)(=O)c2ccc(Cl)cc2)c(C#N)c1-c1ccccc1`, the activation was -6.04% (inactive).

In the case of `CCc1cccc(C)c1N(C(C)=O)C1=NCCC(=O)S1`, the activation is -5.03% (inactive).

Turning to `CCOC(=O)c1c(NC(=S)NC)sc2c1CCCC2`, the activation was -16.5% (inactive).

With `Cc1ccc(NC(C(=O)O)c2ccccc2)cc1` (stereo not given), the activation is 81.5% (active).

Turning to `CCCS(=O)(=O)c1csc(C(=O)OC)c1N/N=C/c1cccs1`, the activation is -27.2% (inactive).

For `Fc1cccc(Cl)c1CN1CCN(c2ncnc3scc(-c4cccs4)c23)CC1`, the activation is 10.1% (inactive).

For the compound `Cc1onc(-c2ccccc2)c1C(=O)Sc1ccc(C(F)(F)F)cn1`, the activation was -5.64% (inactive).

Consider `O=C(Nc1cc2ccccc2s1)N1CCN(Cc2c(F)cccc2Cl)CC1`, for which the activation is 8.18% (inactive).

Regarding `COC(=O)CCN1CCc2cc(N=Nc3ccc(C(F)(F)F)cc3)ccc21`, the activation was 99.2% (active).

For the compound `O=C(CNC(=O)c1ccccc1F)c1ccc(Br)cc1`, the activation was 84.7% (active).

For the compound `O=C(NCc1ccc(F)cc1F)c1cc(C(F)(F)F)cc(C(F)(F)F)c1`, the activation was -5.72% (inactive).

Take `COc1ccc(C2CC(c3cccs3)=Nc3ccccc3S2)c(Cl)c1OC` (stereo not given): the activation is 1.73% (inactive).

For the compound `CN(C)/C=C/C(=O)c1cc(C(C)(C)C)cc(C(C)(C)C)c1O`, the activation was 19.8% (inactive).

In the case of `CC1=C(C(=O)O)N2C(=O)[C@H](NC(=O)[C@@H](N)c3ccccc3)C2SC1` (stereo not given in full), the activation was 8.53% (inactive).

`CCOC(=O)c1c(N/N=C\c2ccccc2O)n[nH]c1C`: the activation is -16.7% (inactive).

Take `NS(=O)(=O)c1ccc(Oc2c(Cl)cccc2[N+](=O)[O-])cc1`: the activation was -8.03% (inactive).

Consider `COc1ccc2c(c1)CCCC2=Nc1ccccc1C(F)(F)F`, for which the activation is 76.9% (inactive).

In the case of `CC1(C)c2ccccc2-n2c1cc(O)c(-c1ccccc1)c2=O`, the activation was -11.7% (inactive).

Turning to `CC(=O)c1ccc(NC(=O)OC2CCSC2)cc1` (stereo not given), the activation is -3.04% (inactive).

With `CSC(=Nc1ccccc1C(F)(F)F)N1CCCC1`, the activation is 62.5% (inactive).

On to `N#Cc1ccc(N2CCSCC2)cc1[N+](=O)[O-]`, for which the activation was -27.1% (inactive).

As for `O=S(=O)(c1ccccc1)c1cc(C(F)(F)F)cc(C(F)(F)F)c1`, the activation was 1.62% (inactive).

As for `Cc1ccc([N+](=O)[O-])c(C(=O)NCC(=O)O)c1`, the activation is -20% (inactive).

Consider `CCOC(=O)Cc1nc(N)ncc1C(=O)OCC`, for which the activation is -10.1% (inactive).

In the case of `COC(=O)c1ccccc1NC(=S)NNC(=O)c1ccc([N+](=O)[O-])cc1`, the activation was -4.53% (inactive).

For the compound `Cn1cc(Br)c(-c2ccc(NC(=O)Nc3ccc(Cl)cc3)cc2)n1`, the activation was 48.5% (inactive).

With `Cc1nc(-c2ccc(NC(=O)COCC(=O)O)cc2)cs1`, the activation is -4.96% (inactive).

As for `OC(COc1ccc(F)cc1)(c1ccccc1)c1ccccc1`, the activation was -25.6% (inactive).

For the compound `CCOC(=O)O/N=C(\N)c1ccc(Cl)cc1`, the activation was 3.02% (inactive).

On to `CSc1nc(N)n(-c2ccccc2)n1`, for which the activation is 5.77% (inactive).

With `COC(=O)c1c(C(=O)OC)c2n(c1C)CCS2`, the activation is 10.2% (inactive).

For `N#Cc1ccc(OS(=O)(=O)c2cc(C(F)(F)F)cc(C(F)(F)F)c2)cc1`, the activation is 0.18% (inactive).

As for `O=C1COCC(=O)N1c1ccc2c(c1)OCO2`, the activation was -5.13% (inactive).

On to `O=C(NC1Cc2ccccc2C1)c1nnc(-c2ccccc2)o1`, for which the activation is 62.1% (inactive).

As to `CCOC(=O)NC(=O)/C(=C/NC(C)C)C(=O)OCC`, the activation is 22.7% (inactive).

For `O=C(Nc1ccccc1)O/N=C1/CCCc2occc21`, the activation was -2.45% (inactive).

For `Cc1cc(C2=CSC3=NCCN23)ccc1Cl`, the activation is 8.4% (inactive).

Consider `COc1cccc2cc(C(=O)O)oc12`, for which the activation is -0.93% (inactive).

As for `CCOC(=O)N/N=C(\C)c1cccc(NC(C)=O)c1`, the activation was 3.43% (inactive).

Consider `COC(=O)c1cc(S(=O)(=O)NCc2csc(-c3cccs3)n2)oc1C`, for which the activation was 4.78% (inactive).

`O=[N+]([O-])c1cc(C(F)(F)F)ccc1OCCO`: the activation is 8.3% (inactive).

Turning to `O=C(Nc1ccccc1C(=O)NCc1c(F)cccc1Cl)c1ccccc1Cl`, the activation was 15.3% (inactive).

`COC(=O)c1cc(C(N)=O)c(SC)s1`: the activation is -10.8% (inactive).

Consider `O=C(/C(=N\N=C\c1ccc2c(c1)OCO2)c1ccccc1)c1ccccc1`, for which the activation is 101% (active).

Regarding `O=C(c1cnn(-c2ccc(Cl)cc2)n1)c1cccs1`, the activation is 3.48% (inactive).

As to `O=C1OC2(CCCCC2)OC1c1ccccc1` (stereo not given), the activation was -9.78% (inactive).

Turning to `COC(=O)c1sccc1Oc1ccc(Cl)cc1[N+](=O)[O-]`, the activation was 13.2% (inactive).

As to `Cc1nnsc1-c1nnc(SCC(=O)c2ccc3c(c2)OCO3)n1C1CC1`, the activation is 0.92% (inactive).

Regarding `Cc1cc(C(F)(F)F)nc2c(-c3noc(-c4ccccc4)n3)cnn12`, the activation was 23.9% (inactive).

Turning to `NC(N)=N/C(N)=N/c1nnc(C(F)(F)F)s1`, the activation was -5% (inactive).

With `COC(=O)c1ccc(S(=O)(=O)NNC(=O)c2cn3cc(C(F)(F)F)cc(Cl)c3n2)n1C`, the activation was -20.2% (inactive).

As for `Cc1nc(C(=O)NNC(=S)Nc2ccccc2C(F)(F)F)cs1`, the activation is -8.43% (inactive).

With `O=C1CSC(=S)N1c1ccc(N2CCCCCC2)c(N2C(=O)CSC2=S)c1`, the activation is 0.84% (inactive).

`CCOc1ccc(NC(=S)N2CCC(c3ccccc3OC)CC2)cc1`: the activation was -5.17% (inactive).

As to `Cc1nn(S(=O)(=O)c2ccc(Cl)cc2)cc1-c1ccccc1`, the activation is -1.3% (inactive).

As to `S=C(Nc1cccnc1)N1CCCN(Cc2ccc(Cl)cc2Cl)CC1`, the activation is 14.2% (inactive).

As to `CCc1ccc(S(=O)(=O)Nc2ccc(C)c(NS(C)(=O)=O)c2)cc1`, the activation is 6.03% (inactive).

With `CCOC(=O)Cc1csc(NC(NC(=O)OCC)(C(F)(F)F)C(F)(F)F)n1`, the activation is -11.5% (inactive).

Regarding `O=C(Nc1ccc(Cl)cc1)c1csc(COc2ccc3nonc3c2)n1`, the activation was -33.9% (inactive).

For the compound `CC(C)c1ccc(NNS(=O)(=O)c2ccc(Cl)c(Cl)c2)cc1`, the activation was -3.29% (inactive).

In the case of `CCOC(=O)c1c(-c2ccco2)csc1NC(=O)Nc1ccc(Cl)cc1`, the activation was -5.82% (inactive).

In the case of `FC(F)(F)C1=CC=NCCN1`, the activation was 1.36% (inactive).

For the compound `CCOC(=O)c1c(NS(=O)(=O)c2cccc3nsnc23)sc(C)c1C`, the activation is 117% (active).

Turning to `CC(C)NC(=O)NNc1c(Cl)cncc1Cl`, the activation is 8.17% (inactive).

As to `Cn1ncc(Br)c1NC(=O)C(C)(C)C`, the activation is 1.4% (inactive).

With `O=C(CSc1ccc(Cl)cc1)NCCSCc1ccco1`, the activation was 3.06% (inactive).

Consider `CC(C)N(C(=O)c1ccc(-c2ccccc2F)cc1)C(C)C`, for which the activation was 5.33% (inactive).

Consider `CO/N=C(/C)c1ccc2c(c1)CCO2`, for which the activation was -16.7% (inactive).

As for `COc1cccc(NC(=S)NNC(=S)NC2CC3CCC2C3)c1` (stereo not given), the activation is 97.7% (active).

For the compound `COc1c(Br)cc(C#N)cc1Br`, the activation is -9.06% (inactive).

For `CCOC(=O)c1c(C)csc1NC(=O)CC(=O)C(F)(F)F`, the activation was 12.6% (inactive).

`CCOC(=O)C(NC(=O)c1ccco1)(Nc1cc(C)ccn1)C(F)(F)F` (stereo not given): the activation was -12.4% (inactive).

Regarding `COc1cccc(C(=O)c2sc3nsc(SCc4ccc(F)cc4)c3c2N)c1`, the activation is 50.7% (inactive).

For the compound `CCCCCCCCc1ccc(C(=O)O)cc1`, the activation was 19.6% (inactive).

Turning to `O=C1c2ccc3c4c(ccc(c24)C(=O)N1c1ccccc1)C(=O)N(c1ccccc1)C3=O`, the activation was -6.17% (inactive).

Consider `N/C(=N\OS(=O)(=O)c1ccc(C(F)(F)F)cc1)C1CSCCS1` (stereo not given), for which the activation is 6.24% (inactive).

Regarding `O=C(O)Cc1csc(NC(=O)CSc2nnnn2-c2ccc(O)cc2)n1`, the activation was 0.38% (inactive).

On to `O=C(O)CC(CC(=O)Oc1ccccc1N1CCCCC1)c1ccccc1` (stereo not given), for which the activation was -2.68% (inactive).

In the case of `Cc1cc(C)n(/N=c2\sc(-c3ccccc3)cn2C2CC3C=CC2C3)c(=O)c1C#N` (stereo not given), the activation is -8.12% (inactive).

`CCOC(=O)C(NC(=O)Nc1ccccc1)(Nc1ccccc1OC)C(F)(F)F` (stereo not given): the activation is 5.29% (inactive).

Take `CCCCCCNC(=O)NCCCCCC`: the activation was -9.06% (inactive).

For the compound `O=[N+]([O-])c1ccc(-c2ccc(I)cc2)cc1`, the activation is 1.05% (inactive).

Turning to `CCOC(=O)c1cc(C)nc(Sc2ccccc2NC(=O)Nc2ccc(Cl)cc2)c1C#N`, the activation was -5.59% (inactive).

`O/N=C(\c1ccccc1)c1ccccn1`: the activation was -7.69% (inactive).

For `O=C(O)c1nccnc1C(=O)O`, the activation was -16.2% (inactive).

As to `c1ccc2c(c1)NC(C1Nc3ccccc3O1)O2` (stereo not given), the activation was -3.26% (inactive).

Take `CCOC(=O)c1sc(SC)c(-c2ccccc2)c1N`: the activation was 103% (active).

Take `O=c1c2c(nc3nc[nH]n13)CCC2`: the activation is 1.21% (inactive).

For the compound `Cc1ccc(NC(=O)c2ccccc2NC(=O)c2ccccc2)cc1`, the activation is -30.9% (inactive).

As to `CSc1nc2c(c(/C=C/c3ccccc3)c1C#N)CCC2`, the activation was -18.1% (inactive).

Take `NNC(=O)CSc1nnc(-c2ccccc2)n1-c1ccccc1`: the activation is 2.03% (inactive).

As for `Cc1c(C(=O)Nc2ccccc2)sc2cc(C(C)(C)C)sc12`, the activation was 23.4% (inactive).

For the compound `S=C(SCc1ncon1)N1CCSCC1`, the activation was -1.22% (inactive).

For `Cc1nc(C(F)(F)F)ccc1C(=O)NCCNc1ncccc1C(F)(F)F`, the activation is 3.52% (inactive).

`CC1(C)CCc2cc(-c3ccnc(SCC(=O)c4ccccc4)n3)ccc2O1`: the activation was -11.3% (inactive).

Consider `O=C(O)c1ccccc1Nc1ccccc1F`, for which the activation was 2.49% (inactive).

For the compound `O=C1CC(c2ccccc2)C(=O)N1Cc1cccs1` (stereo not given), the activation is 1.62% (inactive).

For `O=c1oc2ccc(Cl)cc2cc1-c1ccc([N+](=O)[O-])cc1`, the activation is -9.38% (inactive).

Consider `COc1ccc(NC(NC(=O)c2ccc(OC)cc2)(C(F)(F)F)C(F)(F)F)cc1`, for which the activation was 4.17% (inactive).

As to `Cn1cccc1CNC(=O)c1cc(F)cc2c1OCOC2`, the activation is 21.1% (inactive).

As for `O=C1/C(=C/c2ccc3c(c2)OCO3)CCC/C1=C\c1ccc2c(c1)OCO2`, the activation was 11.5% (inactive).

In the case of `N#Cc1cn(C2CCCCC2)c(=O)[nH]c1=O`, the activation was 15.6% (inactive).

Turning to `OC1(C#Cc2ccccc2)CCN(Cc2ccccc2)CC1`, the activation was -10.7% (inactive).
